Test results taken from PubChem BioAssay (Tox21).
Inconclusive results are not listed. The source made the active and inactive calls. Calls follow the shape of the dose curve; as a rule, active = well fitted curve in the direction sought with a large enough effect in the repeat runs; inconclusive = weak or mixed curves; inactive = no such curve, though single readings can be large; an effect the other way counts as inactive or inconclusive.

What was measured:
[1] = target: Cytochrome P450 2C19 (Homo sapiens) (UniProt P33261); assay: Cytochrome P450 Family 2 Subfamily C Member 19 (CYP2C19) small molecule antagonists: luciferase reporter qHTS assay (AID 1671197); settings: P450-Glo CYP2C19 enzyme, luciferin luminescence, 1 h; series mostly up to 115 µM; also: nearly all actives have a fitted effect of over 65% in size; also: potency is read from the fitted curve at half-maximal effect
Cytochrome P450 2C19 (Homo sapiens), sequence (P33261 whole entry, looked up): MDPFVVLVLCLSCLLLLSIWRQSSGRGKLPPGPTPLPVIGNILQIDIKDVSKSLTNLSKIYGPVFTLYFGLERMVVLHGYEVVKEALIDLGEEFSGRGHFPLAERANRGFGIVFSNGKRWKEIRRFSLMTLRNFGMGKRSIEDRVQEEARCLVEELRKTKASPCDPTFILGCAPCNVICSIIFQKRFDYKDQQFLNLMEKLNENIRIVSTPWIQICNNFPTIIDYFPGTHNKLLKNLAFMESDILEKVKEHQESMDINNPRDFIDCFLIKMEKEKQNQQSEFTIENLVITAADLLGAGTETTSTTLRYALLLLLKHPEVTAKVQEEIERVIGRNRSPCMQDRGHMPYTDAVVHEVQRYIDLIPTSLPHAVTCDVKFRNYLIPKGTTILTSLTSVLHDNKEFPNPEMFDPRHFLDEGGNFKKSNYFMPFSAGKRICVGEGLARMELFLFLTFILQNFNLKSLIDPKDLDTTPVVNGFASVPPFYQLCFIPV
How it was run: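 Compounds were tested on CYP2C19 activity via proluciferin conversion to luciferin. The 37C, 1 h reaction followed NADPH addition; detection reagent stopped it.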

[2] = target: Cytochrome P450 2C9 (Homo sapiens) (UniProt P11712); assay: Cytochrome P450 Family 2 Subfamily C Member 9 (CYP2C9) small molecule antagonists: luciferase reporter qHTS assay (AID 1671198); settings: P450-Glo CYP2C9 enzyme assay, luciferin luminescence; series mostly up to 115 µM; also: nearly all actives have a fitted effect of over 50% in size; also: potency is read from the fitted curve at half-maximal effect
Cytochrome P450 2C9 (Homo sapiens), sequence (P11712 whole entry, looked up): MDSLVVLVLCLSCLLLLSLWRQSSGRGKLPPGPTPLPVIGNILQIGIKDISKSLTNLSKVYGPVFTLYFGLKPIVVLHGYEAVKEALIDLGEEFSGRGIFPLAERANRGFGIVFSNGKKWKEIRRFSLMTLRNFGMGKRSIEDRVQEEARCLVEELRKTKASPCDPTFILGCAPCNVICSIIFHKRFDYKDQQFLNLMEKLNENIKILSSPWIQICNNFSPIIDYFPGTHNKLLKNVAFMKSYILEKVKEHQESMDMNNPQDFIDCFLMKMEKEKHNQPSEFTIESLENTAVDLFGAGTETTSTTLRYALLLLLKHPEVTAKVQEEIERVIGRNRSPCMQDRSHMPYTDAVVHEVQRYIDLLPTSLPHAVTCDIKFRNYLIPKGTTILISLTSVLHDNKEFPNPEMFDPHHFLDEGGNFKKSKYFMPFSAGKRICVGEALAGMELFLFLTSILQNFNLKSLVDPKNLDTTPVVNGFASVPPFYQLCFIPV
How it was run: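 CYP2C9 activity was measured with a P450-Glo proluciferin substrate. Enzyme–substrate mix was held with compound for 10 min at room temperature, then NADPH regeneration solution was added for 1 h at 37C. Luciferin product was read as luminescence.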

[3] = target: Cytochrome P450 1A2 (Homo sapiens) (UniProt P05177); assay: Cytochrome P450 Family 1 Subfamily A Member 2 (CYP1A2) small molecule antagonists: luciferase reporter qHTS assay (AID 1671199); settings: P450-Glo CYP1A2 enzyme, luciferin luminescence, 1 h; series mostly up to 115 µM; also: nearly all actives have a fitted effect of over 50% in size; also: potency is read from the fitted curve at half-maximal effect
Cytochrome P450 1A2 (Homo sapiens), sequence (P05177 whole entry, looked up): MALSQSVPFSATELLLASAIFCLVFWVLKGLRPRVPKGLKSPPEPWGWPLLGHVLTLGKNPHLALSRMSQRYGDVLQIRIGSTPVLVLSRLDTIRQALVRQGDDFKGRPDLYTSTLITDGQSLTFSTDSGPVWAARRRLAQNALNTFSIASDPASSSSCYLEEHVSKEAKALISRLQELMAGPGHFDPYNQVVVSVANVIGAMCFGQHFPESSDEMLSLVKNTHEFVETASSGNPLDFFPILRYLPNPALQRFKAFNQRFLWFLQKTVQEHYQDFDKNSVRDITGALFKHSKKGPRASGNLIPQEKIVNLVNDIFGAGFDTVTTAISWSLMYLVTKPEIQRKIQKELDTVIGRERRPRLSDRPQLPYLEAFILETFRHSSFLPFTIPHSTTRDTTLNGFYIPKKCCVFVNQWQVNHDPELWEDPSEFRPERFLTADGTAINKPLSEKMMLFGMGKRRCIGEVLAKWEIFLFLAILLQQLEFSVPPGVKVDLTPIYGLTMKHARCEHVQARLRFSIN
How it was run: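 Read-out is luminescence from luciferin detection reagent (20 min) proportional to CYP1A2 activity; compounds in DMSO preincubated 10 min with enzyme and proluciferin substrate, then NADPH regeneration solution, 1 h, room temperature.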

[4] = target: Voltage-gated inwardly rectifying potassium channel KCNH2 (Homo sapiens) (UniProt Q12809); assay: Human Ether-a-go-go-Related Gene (hERG) channel small molecule antagonists: fluorescence cell-based qHTS assay (AID 1671200); settings: hERG-U2OS cells, FluxOR thallium flux fluorescence; series mostly up to 76.8 µM;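 also: hERG-expressing U2OS cells given a thallium stimulus after FluxOR II dye loading; nearly all actives have a fitted effect of over 50% in size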
Voltage-gated inwardly rectifying potassium channel KCNH2 (Homo sapiens), sequence (Q12809 whole entry, looked up): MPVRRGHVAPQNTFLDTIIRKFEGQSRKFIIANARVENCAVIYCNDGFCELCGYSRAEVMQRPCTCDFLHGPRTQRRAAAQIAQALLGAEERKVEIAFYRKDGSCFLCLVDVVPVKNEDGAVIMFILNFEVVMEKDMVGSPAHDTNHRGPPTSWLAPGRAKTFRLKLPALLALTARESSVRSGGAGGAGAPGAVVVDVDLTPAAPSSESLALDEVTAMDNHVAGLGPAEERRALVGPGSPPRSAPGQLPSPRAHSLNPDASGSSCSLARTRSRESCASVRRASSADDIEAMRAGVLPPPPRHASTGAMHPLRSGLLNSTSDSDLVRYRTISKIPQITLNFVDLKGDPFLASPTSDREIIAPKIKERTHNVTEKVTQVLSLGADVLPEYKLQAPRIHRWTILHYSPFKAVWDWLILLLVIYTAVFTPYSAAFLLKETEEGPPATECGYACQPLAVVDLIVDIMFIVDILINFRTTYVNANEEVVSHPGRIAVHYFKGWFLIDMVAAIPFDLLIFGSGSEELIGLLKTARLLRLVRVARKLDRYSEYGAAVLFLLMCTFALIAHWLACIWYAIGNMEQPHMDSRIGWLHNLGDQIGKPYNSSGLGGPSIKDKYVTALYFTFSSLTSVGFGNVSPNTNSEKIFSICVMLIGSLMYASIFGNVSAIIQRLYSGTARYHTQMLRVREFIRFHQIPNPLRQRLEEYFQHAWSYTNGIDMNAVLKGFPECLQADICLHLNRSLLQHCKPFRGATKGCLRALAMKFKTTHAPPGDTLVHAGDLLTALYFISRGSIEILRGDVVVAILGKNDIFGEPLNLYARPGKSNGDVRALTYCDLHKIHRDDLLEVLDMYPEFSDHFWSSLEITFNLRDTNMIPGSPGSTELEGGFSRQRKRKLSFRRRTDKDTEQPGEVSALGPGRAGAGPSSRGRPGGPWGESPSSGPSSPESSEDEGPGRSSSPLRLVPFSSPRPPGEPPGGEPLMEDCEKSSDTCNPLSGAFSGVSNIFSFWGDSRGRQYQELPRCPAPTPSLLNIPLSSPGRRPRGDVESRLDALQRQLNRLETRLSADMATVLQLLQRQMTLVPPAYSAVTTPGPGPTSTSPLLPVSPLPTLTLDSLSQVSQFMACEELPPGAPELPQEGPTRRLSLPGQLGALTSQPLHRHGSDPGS
How it was run: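 Thallium served as the potassium surrogate; its influx into dye-loaded U2OS cells carrying the channel was measured by fluorescence over 2 min.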

[5] = target: Cytochrome P450 3A4 (Homo sapiens) (UniProt P08684); assay: Cytochrome P450 Family 3 Subfamily A Member 4 (CYP3A4) small molecule antagonists: luciferase reporter qHTS assay (AID 1671201); settings: P450-Glo CYP3A4 enzyme, luciferin luminescence, 1 h; series mostly up to 115 µM; also: nearly all actives have a fitted effect of over 50% in size; also: potency is read from the fitted curve at half-maximal effect
Cytochrome P450 3A4 (Homo sapiens), sequence (P08684 whole entry, looked up): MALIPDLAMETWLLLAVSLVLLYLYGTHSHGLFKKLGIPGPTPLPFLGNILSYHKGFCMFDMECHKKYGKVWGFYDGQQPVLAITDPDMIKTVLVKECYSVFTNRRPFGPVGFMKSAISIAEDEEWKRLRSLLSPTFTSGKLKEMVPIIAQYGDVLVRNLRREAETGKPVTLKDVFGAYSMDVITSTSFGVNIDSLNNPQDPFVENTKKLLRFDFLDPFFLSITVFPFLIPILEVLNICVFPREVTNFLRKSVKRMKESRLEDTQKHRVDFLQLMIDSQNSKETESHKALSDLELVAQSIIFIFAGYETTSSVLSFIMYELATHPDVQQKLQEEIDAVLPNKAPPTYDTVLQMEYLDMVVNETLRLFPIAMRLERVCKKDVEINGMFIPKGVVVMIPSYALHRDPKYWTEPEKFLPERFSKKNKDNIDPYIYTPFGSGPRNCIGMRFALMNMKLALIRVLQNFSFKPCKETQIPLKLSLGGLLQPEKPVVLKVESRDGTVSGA
How it was run: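 Relative luminescence units after 20 min with luciferin detection reagent served as read-out. Beforehand, CYP3A4 turned over a proluciferin substrate for 1 h at room temperature with NADPH regeneration, following 10 min compound preincubation.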

Measured: Potency

CC1=C(C)C(=O)C(CCCCC#CCCCC#CCO)=C(C)C1=O
active: [1] 11 µM | [2] 6.92 µM | [3] 4.9 µM

COc1ccc(/C(C)=C/C(=O)O)c(OC)c1
inactive: all assays above

CCCCOc1ccc(N)cc1
inactive: [4]
active: [1] 28.3 µM | [2] 39.9 µM | [3] 11.2 µM

O=C(O)c1cccc(C(=O)O)c1C(=O)O
active: [1] 71.7 µM
inactive: all other assays above

CCOc1ccccc1O
inactive: all assays above

CC(=O)c1cccnc1
inactive: all assays above

C/C(=C(\CCO)SS/C(CCO)=C(\C)N(C=O)Cc1cnc(C)nc1N)N(C=O)Cc1cnc(C)nc1N
not listed: [5]
inactive: all other assays above

O=C(O)c1cc(C(=O)O)c(C(=O)O)cc1C(=O)O
inactive: all assays above

O=C(O)c1c2ccccc2cc2ccccc12
active: [2] 31.6 µM | [3] 10 µM
inactive: all other assays above

CCCN(C1CCN(C(=O)C2CCNCC2)CC1)[C@@H]1CCc2ccc(OC)cc2C1
inactive: [1] | [2] | [3]

SCCOCCOCCS
inactive: [4]
active: [1] 10 µM | [2] 35.6 µM | [3] 22.4 µM | [5] 17.8 µM

c1ccc(CCNc2nc(-c3ccccc3)cs2)cc1
active: [1] 2.75 µM | [2] 6.92 µM | [3] 2.29 µM
inactive: [4]
